A selection: hits, their analogues and other compounds. The true share with any hit is near 0.95%.
Giardia FBPA inh-1: blocks Giardia fructose-bisphosphate aldolase activity | Potency, µM (titrated, usually from 59.6 µM), without a hit: at the highest dose activity, negative = inhibition, hits mostly inhibitors | A8B2U2 | AID 2451 | purified Giardia FBPA | 290,000 tested, 0.71% active; also: potency is read from the fitted curve at half-maximal effect; % is scaled to controls: 0 for no effect and ±100 for the full control effect; nearly all actives have a fitted effect of over 55% in size
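40 nM FBPA preincubated 10 min at RT with compound (up to 57.5 uM final), then substrate plus GAPDH/TPI/NAD/arsenate coupling and diaphorase/resazurin added. Fluorescence read after 20 min at RT, 525/598 nm.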
RE007 growth inh: less growth of the S. pombe RE007 Vpr strain; Potency, µM (titrated, usually from 92.2 µM), inactives show at the top dose activity change, negative = less growth, hits mostly inhibitors; 360,000 tested, 0.21% active; S. pombe RE007 Vpr strain, BacTiter-Glo ATP luminescence, 24 h; AID 651644; active = well fitted falling curve with a large enough effect; inconclusive = small, poorly fitted or top-dose-only effect; inactive = no such curve, though single readings can be large or run the other way; also: potency is read from the fitted curve at half-maximal effect; % is scaled to controls: 0 for no effect and ±100 for the full control effect; nearly all actives have a fitted effect of over 50% in size
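Fission yeast strain RE007, carrying one chromosomally integrated HIV-1 vpr copy, was seeded at OD 0.01 in PMG+AL medium with 23 nL pinned compound. After 24 h at 30 °C and 99% humidity, viability was read by BacTiter-Glo luminescence.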
Tb PYK inh: inhibitors of Trypanosoma brucei pyruvate kinase | Q57TT1 | TbPYK enzyme, Kinase-Glo Plus ATP luminescence, 45 min | Potency, µM (series often up to 76.8 µM), for inactives: at the top dose activity, negative = inhibition, usual class: inhibitors | 410,000 tested, 0.12% active | AID 624173; also: potency is read from the fitted curve at half-maximal effect; % is scaled to controls: 0 for no effect and ±100 for the full control effect; nearly all actives have a fitted effect of over 50% in size
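Enzyme and substrate buffer are dispensed first and compound is pin-transferred. ADP at 130 uM final then starts the reaction, which runs 45 min at room temperature. Detection reagent is added for 10 min before luminescence is imaged.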
LmPK inh: LmPK (Leishmania mexicana) enzyme inhibition | purified LmPK, Kinase-Glo ATP luminescence, 1 h | AID 1721 | Potency, µM (top dose mostly 57.5 µM), for the others: top-dose activity change, negative = inhibition, most hits filed as inhibitors | Q27686 | 290,000 tested, 0.37% active; also: potency is read from the fitted curve at half-maximal effect; % is scaled to controls: 0 for no effect and ±100 for the full control effect
Target sequence (Q27686 whole entry, looked up): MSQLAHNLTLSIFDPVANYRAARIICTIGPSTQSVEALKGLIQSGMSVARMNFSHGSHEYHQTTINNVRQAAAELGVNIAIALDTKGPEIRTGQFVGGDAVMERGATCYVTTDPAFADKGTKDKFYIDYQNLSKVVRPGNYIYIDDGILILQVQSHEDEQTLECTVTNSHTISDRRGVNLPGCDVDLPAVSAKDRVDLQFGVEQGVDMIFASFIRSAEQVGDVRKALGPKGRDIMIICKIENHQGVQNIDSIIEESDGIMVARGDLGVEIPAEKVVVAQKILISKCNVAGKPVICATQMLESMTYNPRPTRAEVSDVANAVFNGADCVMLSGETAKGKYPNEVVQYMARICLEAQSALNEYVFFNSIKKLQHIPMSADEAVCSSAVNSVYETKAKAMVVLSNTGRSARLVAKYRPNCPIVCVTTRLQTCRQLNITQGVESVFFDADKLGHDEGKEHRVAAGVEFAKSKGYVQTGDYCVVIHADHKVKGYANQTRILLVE
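Kinase-Glo luminescence read after 1 h RT reaction of 0.1 nM LmPK with 0.5 mM PEP and 0.1 mM ADP. Activity scaled between uninhibited and enzyme-free controls.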
LmPK confirm: Inhibits Leishmania mexicana pyruvate kinase, confirmation. shares compounds with LmPK inh. purified LmPK, Kinase-Glo ATP luminescence, 1 h. Potency, µM (series often up to 57.5 µM), without a hit: at the top dose activity change, negative = inhibition, most hits filed as inhibitors. 150 tested, 40% active. AID 2559;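 active = compounds giving a full or partial concentration-response curve, as inhibitors or activators; inconclusive = weak, top-dose-only or unclear curve responses; inactive = no response at any tested dose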
Giardia growth: Giardia lamblia growth inhibition | shares compounds with Giardia FBPA inh-1 | Potency, µM (titrated, usually from 57.5 µM), without a hit: at the highest dose activity change, negative = inhibition, most hits filed as inhibitors | 1,500 tested, 5% active | Giardia lamblia trophozoite growth inhibition;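 also: potency is read from the fitted curve at half-maximal effect; trophozoites exposed to compound for 48 h at 37 °C; % is scaled to controls: 0 for no effect and ±100 for the full control effect; nearly all actives have a fitted effect of over 70% in size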
Mammal cell tox: mammalian cytotoxicity of Giardia aldolase inhibitor hits | shares compounds with Giardia FBPA inh-1 | mammalian cell viability counter-screen, qHTS | Potency, µM (series often up to 57.5 µM), inactives show at the top dose viability change, negative = toxicity, hits mostly inhibitors | 1,500 tested, 4% active | AID 2786;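 also: Chinese hamster ovary cells used as mammalian cytotoxicity surrogate; viability measured as cellular ATP by luminescence; potency is read from the fitted curve at half-maximal effect; compound exposure lasted 48 h before reading; % is scaled to controls: 0 for no effect and ±100 for the full control effect; nearly all actives have a fitted effect of over 60% in size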
Giardia FBPA inh-2: confirmation of Giardia fructose-bisphosphate aldolase inhibitors | Potency, µM (series often up to 57.5 µM), for inactives: at the top dose activity change, negative = inhibition, hits mostly inhibitors | 1,500 tested, 5% active | shares compounds with Giardia FBPA inh-1 | purified Giardia aldolase enzyme activity, qHTS; also: potency is read from the fitted curve at half-maximal effect; % is scaled to controls: 0 for no effect and ±100 for the full control effect; nearly all actives have a fitted effect of over 45% in size
Rabbit aldolase: selectivity test for Giardia aldolase inhibitors: rabbit aldolase | shares compounds with Giardia FBPA inh-1 | Rabbit muscle FBPA enzyme inhibition, selectivity counter-screen | 1,500 tested, 4% active | Potency, µM (titrated, usually from 57.5 µM), inactives show at the top dose activity, negative = inhibition, actives largely listed as inhibitors; also: potency is read from the fitted curve at half-maximal effect; % is scaled to controls: 0 for no effect and ±100 for the full control effect; nearly all actives have a fitted effect of over 60% in size
GAPDH coupling: counter-screen for Giardia aldolase inhibitors: GAPDH coupling enzyme; AID 2795; shares compounds with Giardia FBPA inh-1; 1,500 tested, 6% active; Potency, µM (doses to about 57.5 µM), inactives show at the highest dose activity change, negative = inhibition, usual class: inhibitors; GAPDH coupling enzyme counterscreen, biochemical, qHTS; also: potency is read from the fitted curve at half-maximal effect; % is scaled to controls: 0 for no effect and ±100 for the full control effect; nearly all actives have a fitted effect of over 55% in size
* hit, by the source's call; ? = inconclusive; . = not tested or not shown; [ ] = dose if it differs, or a comment. Unless noted, calls follow the shape of the dose curve; as a rule, active = well fitted curve in the direction sought with a large enough effect; inconclusive = small, poorly fitted or top-dose-only effect, or another doubt; inactive = no such curve, though single readings can be large; an effect the other way counts as inactive or inconclusive.

SMILES	Giardia FBPA inh-1	RE007 growth inh	Tb PYK inh	LmPK inh	LmPK confirm	others
CCC(=O)Nc1cc(C)c(NC(=O)c2ccco2)cn1	3%	-10%	-3%	-1%	.
COc1ccc(-c2nc(-c3ccccn3)no2)cc1	-2%	?	?	1.6µM*	6.5µM*
O=c1c2ccccc2[se]n1-c1ccccc1	7.9µM*	-21%	8.9µM*	22µM*	13µM*	Giardia growth=20µM*;Mammal cell tox=?;Giardia FBPA inh-2=?;Rabbit aldolase=22µM*;GAPDH coupling=-6%
C[C@@]12CCC(=O)C[C@@H]1CC(=O)[C@H]1[C@H]3CCC[C@]3(C)C(=O)C[C@@H]12 (tested in a mixture with another compound)	-3%[21.7 µM]	.	.	.	.
CN(C)S(=O)(=O)c1ccc(C(=O)NCc2nnc(SCC(=O)NCc3ccco3)o2)cc1	.	2%	6%	-3%	.
Cn1cc(Cl)c(C(=O)Nc2nc3ccccc3s2)n1	-8%	-29%	-10%	7.9µM*	?
CC1=CC(C)(C)N(C(=O)c2ccccc2)c2ccc(C)cc21	2%	.	2%	-1%	5%
CC(=O)C[C@H](O)CC(=O)[C@@H]1OC(=O)CCCCC/C=C/Cc2ccccc21	.	21%	-2%	.	.
Cc1cc2nc(-c3cccnc3SCC(=O)NCc3ccco3)[nH]c2cc1C	?	-25%	-2%	?	.
C=C(C)[C@H]1CC=C(C)/C(=N/NC(=O)CNc2ccccc2OC)C1	0%	-21%	1%	-2%	2%
CCn1c(SCC(=O)Nc2sc3c(c2C#N)CCC(C(C)(C)C)C3)nnc1-c1ccco1 (stereo unspecified)	1%	1%	3%	5%	7%
O=C(CSCc1ccc(Cl)cc1)N/N=C/c1c(Cl)cccc1Cl	4%	-21%	3%	2%	.
Cc1ccc(N2C(=O)c3ccccc3C2O)nc1 (stereo unspecified)	2%	.	.	7.1µM*	18µM*
COc1cccc(/C=N/NC(=O)c2ccoc2C)c1O	5%	-13%	-13%	7.9µM*	18µM*
CN1C2CCC1CC(NC(=O)n1c(=O)[nH]c3ccccc31)C2 (stereo unspecified)	.	.	-6%	.	.
Cc1ccc(Cl)cc1N1CCN(S(=O)(=O)c2ccc3c(c2)OCCO3)CC1	2%	-3%	-7%	0%	9%
Cc1cc(Cc2cc(C)c(O)c(CO)c2)cc(CO)c1O	.	-5%	-2%	.	.
O=c1c2ccccc2sn1-c1cc(S(=O)(=O)N2CCOCC2)ccc1N1CCCC1	?	6%	?	8.9µM*	?
Cc1nc2cc(-c3ccccc3)sc2c(=O)n1N	0%	?	10µM*	2.2µM*	4.6µM*
Brc1ccc(N=Nc2ccc3ccccc3n2)cc1	3%	-1%	?	6.3µM*	8.2µM*
C[C@]12CC[C@@H]3c4cc(O)c(O)cc4CC[C@H]3[C@@H]1CC[C@@H]2O	16µM*	-15%[18.4 µM]	?	0.56µM*	?	Giardia growth=7%;Mammal cell tox=-15%;Giardia FBPA inh-2=4µM*;Rabbit aldolase=?;GAPDH coupling=-29%
O=C(c1cc2ncc(Br)cn2n1)N1CCN(C(=O)c2ccco2)CC1	-1%	1%	-16%	5%	.
CCO[C@@H](Cc1ccc(OCCc2ccc(OS(C)(=O)=O)cc2)cc1)C(=O)O	.	.	-5%	.	.

Source: PubChem (National Center for Advancing Translational Sciences (NCATS))
